High-throughput results deposited in PubChem by several laboratories.
Hits are enriched below; roughly 3.1% of the tested compounds scored in any of these assays.
BoNT A protease: BoNT/A light chain protease inhibitors, primary screen, biochemical, flow cytometry, MLPCN library | Botulinum neurotoxin type A light chain protease (Clostridium botulinum A str. ATCC 3502) | inhibition, % at 10 µM | multiplex microsphere protease substrate cleavage | 0.17% of 360,000 active; further: plate controls were buffer without enzyme for full effect and enzyme alone for no effect
Bead autofluor: counter-screen for toxin protease inhibitors: compound fluorescence. compound autofluorescence counterscreen, microsphere flow cytometry; stronger effect = higher value. fluorescence intensity (no concentration beside the values). 3.1% of 360,000 active. AID 624483; in the data active means fluorescence intensity above about 16000; inconclusive means no clear call, values can overlap the other calls
BoNT F protease: BoNT/F light chain protease inhibitors, primary screen, biochemical, flow cytometry, MLPCN library | Multiplex microsphere protease cleavage assay | AID 588497, 2011 | 0.22% of 360,000 active | inhibition, % at 10 µM; in the data active means inhibition above about 35%, passing the limit was not always enough; inconclusive means no clear call, values can overlap the other calls; further: plate controls were buffer without enzyme for full effect and enzyme alone for no effect
SSB-PriA inh: inhibitors of Klebsiella pneumoniae PriA binding to SSB C-terminal tail, primary screen, biochemical, AlphaScreen; PriA–SSB C-terminal tail interaction (Klebsiella pneumoniae); AlphaScreen SSBct-PriA binding, biotinylated peptide; inhibition, % at 33 µM; 0.6% of 430,000 active; AID 1272365, 2023; in the data active means inhibition mostly above about 37%, no sharp cut-off; inactive means mostly below about 20%;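 further: plate controls were negative control peptide for no effect and reference peptide for full effect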
Anthrax LF inh2: Bacillus anthracis LF protease inhibitors, primary screen, biochemical, multiplex microsphere, MLPCN library; multiplex microsphere protease cleavage assay; Lethal factor (Bacillus anthracis), P15917; inhibition, % at 10 µM; 0.12% of 360,000 active; AID 588501, 2011; further: plate controls were buffer without enzyme for full effect and enzyme alone for no effect
Numbers without * were called inactive. Unless noted, no stated cut-off is given here; in the data, active means inhibition above about 30%; inconclusive means no clear call, values can overlap the other calls; inactive means below that.

`CC(C)[N+]1=C2C=CC=CC=C2SC12C([N+](=O)[O-])=CC(=[N+]([O-])[O-])C=C2[N+](=O)[O-]` (configuration not stated) gave BoNT A protease 40.9*, Bead autofluor 2794, BoNT F protease inconclusive, SSB-PriA inh -3.6 and Anthrax LF inh2 -11.6.
CCOC(=O)c1c(-c2cccs2)csc1NC(=O)c1ccco1 was read as BoNT A protease -1.6, Bead autofluor 4706, BoNT F protease 2.1, SSB-PriA inh -7.1 and Anthrax LF inh2 -5.1.
Screening Cn1nccc1C(=O)Nc1sccc1C#N returned SSB-PriA inh -15.0.
For O=C(c1cc(C2CC2)nc2ccc(Br)cc12)N1N=C(C(F)F)CC1(O)C(F)F (configuration not stated) the results were BoNT A protease 1.9, Bead autofluor 22047*, BoNT F protease -0.9, SSB-PriA inh -3.0 and Anthrax LF inh2 -2.1.
For O=C(NCc1ccccn1)c1ccco1 the results were BoNT A protease -0.6, Bead autofluor 2411, BoNT F protease 0.9, SSB-PriA inh -8.3 and Anthrax LF inh2 1.1.
Screening COc1ccc(/C=C2\C(=O)NCC(=O)N2Cc2ccccc2)cc1 returned BoNT A protease -0.6, Bead autofluor inconclusive, BoNT F protease 4.6, SSB-PriA inh -0.1 and Anthrax LF inh2 -11.5.
For C/C(=N\Nc1ncnc2sc(C)c(C)c12)c1ccccn1 the results were BoNT A protease 40.4*, Bead autofluor 9536, BoNT F protease 39.8* and Anthrax LF inh2 18.7.
For O=C(CSC1=NCCS1)Nc1ccc(S(=O)(=O)NC2CCCCC2)cc1 the results were BoNT A protease -0.7, Bead autofluor 8080, BoNT F protease -4.1, SSB-PriA inh -20.9 and Anthrax LF inh2 -1.6.
Screening COCCSc1nnc(NC(=O)C2CCCCC2)s1 returned BoNT A protease -1.2, Bead autofluor 17088*, BoNT F protease -2.2, SSB-PriA inh 0.2 and Anthrax LF inh2 -1.5.
`COc1ccccc1NC(=O)c1ccc(N)cc1` gave BoNT A protease -1.0, Bead autofluor 9600, BoNT F protease -18.1, SSB-PriA inh -2.6 and Anthrax LF inh2 -1.2.
`O=C(O)c1ccc(S(=O)(=O)N(Cc2ccc(F)cc2)C2CCCCC2)cc1` gave SSB-PriA inh -3.2.
`CC[N+]1=C(C)C(C)(C)c2cc(C)ccc21` gave BoNT A protease 18.3, Bead autofluor 5154, BoNT F protease -22.6, SSB-PriA inh 52.3* and Anthrax LF inh2 4.9.
`Cc1ccc2nc(N(CCCN(C)C)C(=O)c3ccc4c(c3)CCCC4)sc2c1` gave BoNT A protease -1.0, Bead autofluor 9640, BoNT F protease -14.2, SSB-PriA inh 26.2 and Anthrax LF inh2 -7.2.
`Cc1nc(NC(=O)c2cc(-n3cnnc3)ccc2Cl)ccc1Br` gave BoNT A protease -5.2, Bead autofluor 21255*, BoNT F protease -5.4, SSB-PriA inh 0.8 and Anthrax LF inh2 0.0.
`O=[N+]([O-])c1ccccc1C=NNC1=NS(=O)(=O)c2ccccc21` gave SSB-PriA inh -19.2.
`COc1ccc(Cl)cc1NC(=O)NCCCn1nc(-c2ccc(F)cc2)ccc1=O` gave SSB-PriA inh -3.0.
`CCn1cc([N+](=O)[O-])c(C(=O)Nc2nc(-c3ccc(C)cc3)c(C)s2)n1` gave BoNT A protease -1.3, Bead autofluor 16716*, BoNT F protease -5.9, SSB-PriA inh -0.2 and Anthrax LF inh2 -0.7.
Screening CC(C)Sc1nnc([C@@H](N)Cc2ccccc2)o1 returned BoNT A protease 0.4, Bead autofluor 16323*, BoNT F protease -0.5, SSB-PriA inh 0.6 and Anthrax LF inh2 2.1.
O=C(Nc1nc(-c2ccccn2)cs1)c1ccccc1F was read as SSB-PriA inh 94.0*.
For CC1(C)COc2ccc(NS(=O)(=O)Cc3ccc(Cl)cc3)cc2NC1=O the results were SSB-PriA inh 2.0.
For CCCS(=O)(=O)N1CCc2ccc(NC(=O)COc3ccc(OC)cc3)cc2C1 the results were SSB-PriA inh -18.0.
O=C(CC(O)(c1ccccc1)C(F)(F)C(F)F)c1cccs1 (configuration not stated) was read as BoNT A protease inconclusive, Bead autofluor 20372*, BoNT F protease -3.7, SSB-PriA inh -25.2 and Anthrax LF inh2 -1.0.
`O=C(NCC1CCCN(c2nccs2)C1)c1cc(C2CC2)on1` (configuration not stated) gave SSB-PriA inh 13.0.
Screening COc1ccc(OC)c2sc(N(Cc3ccco3)C(=O)c3cc(C)n(C)n3)nc12 returned SSB-PriA inh -12.0.
Screening Cc1cccc(-c2ccc(C=Nc3c(C)n(C)n(-c4ccccc4)c3=O)o2)c1 returned BoNT A protease -2.3, Bead autofluor 4940, BoNT F protease inconclusive, SSB-PriA inh 49.9* and Anthrax LF inh2 -13.3.
`CC1CCC(C(C)C)C(OC(=O)C(O)C(O)C(=O)OC2CC(C)CCC2C(C)C)C1` (configuration not stated) gave SSB-PriA inh -12.0.
`CC(C)Cn1c(-c2csc3c2CCCC3)n[nH]c1=S` gave BoNT A protease -2.7, Bead autofluor 17069*, BoNT F protease -7.9, SSB-PriA inh 17.7 and Anthrax LF inh2 -6.7.
Screening Cc1ccc(C(=O)N2CCN(c3ccc(F)cc3)CC2)cc1S(=O)(=O)N1CCOCC1 returned SSB-PriA inh 3.0.
`COc1ccc(C2(O)C(C)N(c3ccccc3)C3=[N+]2CCCS3)c(F)c1` (configuration not stated) gave SSB-PriA inh 0.0.
Screening O=C(Nc1ccc2c(c1)OCO2)c1cccc(S(=O)(=O)N2CCCC2)c1 returned BoNT A protease 2.3, Bead autofluor 21861*, BoNT F protease -0.3, SSB-PriA inh -0.8 and Anthrax LF inh2 -6.8.
For Nc1nnc(SCC(=O)Nc2ccc3c(c2)OCCO3)s1 the results were BoNT A protease -1.9, Bead autofluor 17217*, BoNT F protease -4.1, SSB-PriA inh -4.7 and Anthrax LF inh2 -13.8.
Screening Cc1nnc(SCc2ccc(F)cc2Cl)s1 returned BoNT A protease -0.4, Bead autofluor 19791*, BoNT F protease -2.1, SSB-PriA inh -15.8 and Anthrax LF inh2 0.1.
`COc1cc(NC(=O)c2ccco2)c(OC)cc1NC(=O)CCC(=O)Nc1cc(C)ccc1C` gave BoNT A protease 0.4, Bead autofluor 20046*, BoNT F protease 0.9, SSB-PriA inh -2.7 and Anthrax LF inh2 -0.8.
O=C(c1ccccc1Cl)N1CCCC(c2nnc(-c3ccc4c(c3)OCO4)o2)C1 (configuration not stated) was read as SSB-PriA inh -9.0.
